Measurements: publication PMC7862700, “An all-to-all approach to the identification of sequence-specific readers for epigenetic DNA modifications on cytosine”

How the values were obtained:
Assay in all cases: DAPPL (digital affinity profiling via proximity ligation, sequencing); 10 mM Tris-HCl pH 7.5, 50 mM NaCl, 1 mM DTT, 4% glycerol, room temperature, 30 min; GST-TFs on glutathione beads, 16-mer random dsDNA library, 0.1% formaldehyde crosslink after washing; high values mean tight binding
Conditions in all cases: protein: recombinant; tags: N-terminal GST; dsDNA, one strand shown
ERF = target: T1, ERF (Homo sapiens, UniProt P50548 1-548)
T1 sequence: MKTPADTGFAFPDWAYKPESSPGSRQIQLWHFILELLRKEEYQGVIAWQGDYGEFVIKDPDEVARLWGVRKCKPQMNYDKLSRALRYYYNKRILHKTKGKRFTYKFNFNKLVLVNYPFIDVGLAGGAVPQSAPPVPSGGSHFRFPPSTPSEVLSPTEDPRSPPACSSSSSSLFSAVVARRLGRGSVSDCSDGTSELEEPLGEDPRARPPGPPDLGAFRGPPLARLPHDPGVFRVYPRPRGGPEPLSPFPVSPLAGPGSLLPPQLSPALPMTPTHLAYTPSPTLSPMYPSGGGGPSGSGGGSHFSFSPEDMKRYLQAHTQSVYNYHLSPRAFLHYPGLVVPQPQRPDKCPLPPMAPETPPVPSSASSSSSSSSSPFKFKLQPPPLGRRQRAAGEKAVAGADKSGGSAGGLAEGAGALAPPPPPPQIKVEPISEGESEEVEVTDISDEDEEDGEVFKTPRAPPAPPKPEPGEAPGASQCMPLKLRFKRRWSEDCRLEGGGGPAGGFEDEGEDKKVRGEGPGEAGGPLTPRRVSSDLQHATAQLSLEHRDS
Method in brief: (§1)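 Binding signal is each hexamer's read frequency for a factor divided by its frequency in the tag-only sample. The factors were GST-fused human transcription factors from yeast, captured on glutathione beads, DNA-barcoded and pooled with that sample. Pools were incubated with 200 nmole of a random double-stranded 16-mer DNA library in Tris/NaCl/DTT/glycerol buffer at room temperature for 30 min, then washed, crosslinked with 0.1% formaldehyde, proximity-ligated with BsaI/T4 ligase (1 h, 37 °C), PCR-amplified and sequenced on an Illumina NextSeq500.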

ETV3L = target: T2, ETV3L (Homo sapiens, UniProt Q6ZN32 1-361)
T2 sequence: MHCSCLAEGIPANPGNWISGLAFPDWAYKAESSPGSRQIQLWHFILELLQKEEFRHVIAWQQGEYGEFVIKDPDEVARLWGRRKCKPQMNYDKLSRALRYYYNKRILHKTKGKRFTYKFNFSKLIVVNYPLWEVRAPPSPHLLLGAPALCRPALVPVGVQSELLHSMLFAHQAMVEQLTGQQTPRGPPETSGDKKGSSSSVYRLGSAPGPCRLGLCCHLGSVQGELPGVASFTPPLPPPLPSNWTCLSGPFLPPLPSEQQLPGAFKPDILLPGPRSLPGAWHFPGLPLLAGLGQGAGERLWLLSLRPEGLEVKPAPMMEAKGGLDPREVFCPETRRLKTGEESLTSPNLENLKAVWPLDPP
Method in brief: as §1

ETS2 = target: T3, ETS2 (Homo sapiens, UniProt P15036 1-469)
T3 sequence: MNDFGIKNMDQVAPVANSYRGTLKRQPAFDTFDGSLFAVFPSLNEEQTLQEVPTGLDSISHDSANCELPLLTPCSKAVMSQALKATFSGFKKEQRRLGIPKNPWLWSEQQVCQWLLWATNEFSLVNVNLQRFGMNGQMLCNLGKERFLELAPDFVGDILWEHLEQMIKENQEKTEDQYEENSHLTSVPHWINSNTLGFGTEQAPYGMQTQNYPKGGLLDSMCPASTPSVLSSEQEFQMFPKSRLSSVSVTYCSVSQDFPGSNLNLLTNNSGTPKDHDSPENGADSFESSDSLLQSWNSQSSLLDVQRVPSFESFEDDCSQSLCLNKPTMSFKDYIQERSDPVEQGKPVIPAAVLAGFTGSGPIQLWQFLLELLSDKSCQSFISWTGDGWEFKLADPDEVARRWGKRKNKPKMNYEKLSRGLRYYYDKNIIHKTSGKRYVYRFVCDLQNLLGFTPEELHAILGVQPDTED
Method in brief: as §1

SPDEF = target: T4, SPDEF (Homo sapiens, UniProt O95238 1-335)
T4 sequence: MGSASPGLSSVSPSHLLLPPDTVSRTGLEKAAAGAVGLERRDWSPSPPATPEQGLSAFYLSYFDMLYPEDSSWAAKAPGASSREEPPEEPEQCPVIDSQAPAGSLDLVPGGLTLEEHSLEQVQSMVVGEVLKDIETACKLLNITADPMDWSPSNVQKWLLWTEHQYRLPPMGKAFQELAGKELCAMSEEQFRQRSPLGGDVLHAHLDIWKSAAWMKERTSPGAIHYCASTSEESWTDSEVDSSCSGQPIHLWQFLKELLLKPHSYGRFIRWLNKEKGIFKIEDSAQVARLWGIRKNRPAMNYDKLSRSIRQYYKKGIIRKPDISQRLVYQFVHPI
Method in brief: as §1

ETV7 = target: T5, ETV7 (Homo sapiens, UniProt Q9Y603 1-341)
T5 sequence: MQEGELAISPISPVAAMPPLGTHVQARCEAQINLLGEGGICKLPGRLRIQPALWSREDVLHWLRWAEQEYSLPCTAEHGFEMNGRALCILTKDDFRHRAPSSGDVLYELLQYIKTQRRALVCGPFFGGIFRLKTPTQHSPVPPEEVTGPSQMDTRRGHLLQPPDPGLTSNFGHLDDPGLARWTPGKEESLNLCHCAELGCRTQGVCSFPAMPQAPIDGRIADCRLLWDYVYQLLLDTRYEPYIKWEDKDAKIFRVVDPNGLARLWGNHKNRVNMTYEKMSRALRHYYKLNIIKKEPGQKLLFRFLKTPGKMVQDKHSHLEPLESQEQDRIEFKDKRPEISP
Method in brief: as §1

ELF5 = target: T6, ELF5 (Homo sapiens, UniProt Q9UKW6-2 1-255)
T6 sequence: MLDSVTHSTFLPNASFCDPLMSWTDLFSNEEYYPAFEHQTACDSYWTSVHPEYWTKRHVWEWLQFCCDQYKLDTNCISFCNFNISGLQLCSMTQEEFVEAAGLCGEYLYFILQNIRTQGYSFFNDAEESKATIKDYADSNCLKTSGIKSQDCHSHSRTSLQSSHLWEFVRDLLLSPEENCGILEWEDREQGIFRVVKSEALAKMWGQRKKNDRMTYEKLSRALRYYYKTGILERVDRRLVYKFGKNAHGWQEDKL
Method in brief: as §1

ETV3 = target: T7, ETV3 (Homo sapiens, UniProt P41162-2 1-143)
T7 sequence: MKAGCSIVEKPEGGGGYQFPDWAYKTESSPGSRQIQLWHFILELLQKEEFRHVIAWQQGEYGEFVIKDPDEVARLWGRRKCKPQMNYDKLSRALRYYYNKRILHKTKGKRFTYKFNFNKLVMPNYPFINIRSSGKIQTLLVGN
Method in brief: as §1

ETV6 = ETV6 (Homo sapiens, UniProt P41212 1-452)
Method in brief: as §1

Chain of ETV6 (P41212 whole entry): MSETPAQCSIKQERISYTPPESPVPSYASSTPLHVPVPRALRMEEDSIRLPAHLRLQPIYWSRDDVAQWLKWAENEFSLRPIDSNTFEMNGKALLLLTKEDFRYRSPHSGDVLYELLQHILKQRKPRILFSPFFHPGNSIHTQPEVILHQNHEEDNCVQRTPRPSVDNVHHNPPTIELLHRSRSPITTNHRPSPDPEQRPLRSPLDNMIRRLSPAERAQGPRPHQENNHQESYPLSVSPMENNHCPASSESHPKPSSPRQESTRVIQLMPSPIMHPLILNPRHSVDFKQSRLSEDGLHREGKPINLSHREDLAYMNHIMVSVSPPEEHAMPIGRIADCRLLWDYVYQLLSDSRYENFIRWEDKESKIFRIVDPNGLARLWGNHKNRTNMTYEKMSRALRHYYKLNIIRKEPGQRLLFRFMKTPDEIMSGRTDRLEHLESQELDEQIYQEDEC

Row | Sequence | binding signal (ERF) | binding signal (ETV3L) | binding signal (ETS2) | binding signal (SPDEF) | binding signal (ETV7) | binding signal (ELF5) | binding signal (ETV3) | binding signal (ETV6)
1 | ATTGTA | 1.27 fold enrichment (6-mer frequency, TF over GST control) | 1.28 fold enrichment (6-mer frequency, TF over GST control) | 1.17 fold enrichment (6-mer frequency, TF over GST control) | 1.18 fold enrichment (6-mer frequency, TF over GST control) | 1.28 fold enrichment (6-mer frequency, TF over GST control) | 1.21 fold enrichment (6-mer frequency, TF over GST control) | 1.26 fold enrichment (6-mer frequency, TF over GST control) | 1.27 fold enrichment (6-mer frequency, TF over GST control)
2 | TTCAGC | 1.14 fold enrichment (6-mer frequency, TF over GST control) | 1.21 fold enrichment (6-mer frequency, TF over GST control) | 1.27 fold enrichment (6-mer frequency, TF over GST control) | 1.12 fold enrichment (6-mer frequency, TF over GST control) | 1.27 fold enrichment (6-mer frequency, TF over GST control) | 1.16 fold enrichment (6-mer frequency, TF over GST control) | 1.32 fold enrichment (6-mer frequency, TF over GST control) | 1.2 fold enrichment (6-mer frequency, TF over GST control)
3 | CCTTTC | 1.62 fold enrichment (6-mer frequency, TF over GST control) | 1.54 fold enrichment (6-mer frequency, TF over GST control) | 1.59 fold enrichment (6-mer frequency, TF over GST control) | 1.5 fold enrichment (6-mer frequency, TF over GST control) | 1.39 fold enrichment (6-mer frequency, TF over GST control) | 1.75 fold enrichment (6-mer frequency, TF over GST control) | 1.62 fold enrichment (6-mer frequency, TF over GST control) | 1.62 fold enrichment (6-mer frequency, TF over GST control)
4 | TTATCC | 1.44 fold enrichment (6-mer frequency, TF over GST control) | 1.38 fold enrichment (6-mer frequency, TF over GST control) | 1.51 fold enrichment (6-mer frequency, TF over GST control) | 1.76 fold enrichment (6-mer frequency, TF over GST control) | 1.44 fold enrichment (6-mer frequency, TF over GST control) | 1.56 fold enrichment (6-mer frequency, TF over GST control) | 1.51 fold enrichment (6-mer frequency, TF over GST control) | 1.47 fold enrichment (6-mer frequency, TF over GST control)
5 | AAATAA | 1.38 fold enrichment (6-mer frequency, TF over GST control) | 1.26 fold enrichment (6-mer frequency, TF over GST control) | 1.39 fold enrichment (6-mer frequency, TF over GST control) | 1.25 fold enrichment (6-mer frequency, TF over GST control) | 1.32 fold enrichment (6-mer frequency, TF over GST control) | 1.34 fold enrichment (6-mer frequency, TF over GST control) | 1.31 fold enrichment (6-mer frequency, TF over GST control) | 1.5 fold enrichment (6-mer frequency, TF over GST control)
6 | GAACAA | 1.24 fold enrichment (6-mer frequency, TF over GST control) | 1.2 fold enrichment (6-mer frequency, TF over GST control) | 1.22 fold enrichment (6-mer frequency, TF over GST control) | 1.14 fold enrichment (6-mer frequency, TF over GST control) | 1.17 fold enrichment (6-mer frequency, TF over GST control) | 1.23 fold enrichment (6-mer frequency, TF over GST control) | 1.18 fold enrichment (6-mer frequency, TF over GST control) | 1.25 fold enrichment (6-mer frequency, TF over GST control)
7 | AGATCC | 1.08 fold enrichment (6-mer frequency, TF over GST control) | 1.13 fold enrichment (6-mer frequency, TF over GST control) | 1.2 fold enrichment (6-mer frequency, TF over GST control) | 2.08 fold enrichment (6-mer frequency, TF over GST control) | 1.03 fold enrichment (6-mer frequency, TF over GST control) | 1.22 fold enrichment (6-mer frequency, TF over GST control) | 1.21 fold enrichment (6-mer frequency, TF over GST control) | 1.1 fold enrichment (6-mer frequency, TF over GST control)
